B1: d4r5_design_ppi_435_dldesign_0_cycle1_af2pred (protein)
chain: SKSKKEAEKMREATRAFKEAGKAAAAAIASGETGEEAIAAARAKAEEVIKEAKEVGEGAGEFAEMLKENLDKALAAAS
B2: d4r5_design_ppi_378_dldesign_0_cycle0_af2pred (protein)
chain: AAAAAAAARAAMAAQAAANAAKAKEVFDKLAETYPEAKDEAKAKAAEVAAAFAATAAAGGDQAQLTANNNAAQDARSEVIAIANKK
B3: d4r5_design_ppi_375_dldesign_0_cycle1_af2pred (protein)
chain: AAKEMANELQELIEKLREASSVKDQNEVSKVIKEARKKAKEAIKAYEKDPELGKKLFEEAKEILEKALKKAE
B4: d4r5_design_ppi_438_dldesign_0_cycle0_af2pred (protein)
chain: SKEEMERRAEQVEKAVEGAEEEAKEGTPEEALALLRSVLRRAKEVAEESKKYPEVKKRAEKALERAEKIKKELLEK
B5: d4r5_design_ppi_429_dldesign_0_cycle0_af2pred (protein)
chain: VEEAKKLGEEYIKKVKEAKDAKEALEIGEKAAKELVEKAKASEDGETAQAYLEAASEVKATALRQARKLEE
B6: d4r5_design_ppi_466_dldesign_0_cycle1_af2pred (protein)
chain: EEKKKILEEAAKEAAAAAKADNPELAPRVERLAKRAVEIGTKQKSVEAAAGVMENAADQAAAAAPAAAAVLKKGAEELEKLAK
B7: d4r5_design_ppi_384_dldesign_0_cycle1_af2pred (protein)
chain: GITWDELMDIQADAFYYLSEAKKITPEAEAKAKELYQKSLEYYKKAAEYLAKAEEVGPEAKEEAKEYADKAAEEVEKLKKLVEEAKN
B8: d4r5_design_ppi_384_dldesign_0_cycle0_af2pred (protein)
chain: AVTWDEILDIQARANYYLSEAKKLTEEAYKEAKKLYEEARKHYGEAAKYLADAPKVGEEAKKKAAEHAKEAEKLVKELEELVKKAKE
B9: d4r5_design_ppi_473_dldesign_0_cycle1_af2pred (protein)
chain: GEAKRKKAEALLERYKARAEELIEKAKASDYVTAESYAISVETRFTDFAAAAEKDPATKEVAKRAKKVGKEYVEKLKKIAEEKKAAE
B10: d4r5_design_ppi_448_dldesign_0_cycle0_af2pred (protein)
chain: MKEKLKKEAKEAEKKMEELIKKIEEANPEAGKVAREAREKGKASPKGREYTNKGISEAGKLAGPEVAPIAQEARQEAAAADAYKKII
B11: d4r5_design_ppi_490_dldesign_0_cycle0_af2pred (protein)
chain: SKEEEAKKTGKEQVKKVKETAETGTAAETAETAQEARAELNEKAAEAGTEEARKIAEEAKKEIREIVKKKKEEEA
B12: d4r5_design_ppi_459_dldesign_0_cycle1_af2pred (protein)
chain: DLEALKEKYLKETKAAAEKAAKIDKKVGDELKDLAELIKEGYGVKGNYNKAKALAAKAEADAKKEAALKA
B13: d4r5_design_ppi_347_dldesign_0_cycle1_af2pred (protein)
chain: GREEEAKRVAEVILERLKDPKAQEAAKKTGEAGKAFLEAYELYKKDREAGIEYLAKEILKNPSWAQDFRENYAEEEAK
B14: d4r5_design_ppi_438_dldesign_0_cycle1_af2pred (protein)
chain: DLEELKRRAEQVELLVEMAEEEAKTGSKEEALALLNSAIRDAKEVAEEGAAYPEVSERAKAALERAEKIRKELLAS
B15: d4r5_design_ppi_428_dldesign_0_cycle1_af2pred (protein)
chain: AAAAAETAAARERAARDLARAEAAAKAGKADPSKAPLAIAILEGVAERFEFYAKAAGPAAAAVAREAAERAKALAKEL
B16: d4r5_design_ppi_375_dldesign_0_cycle0_af2pred (protein)
chain: KEKEMANKLQEKIEELYSAATPEQQSKVSEKIKEARKAAKEAVKKYKEDEEKGKELFKKAEEILEEGLKEAK
B17: d4r5_design_ppi_466_dldesign_0_cycle0_af2pred (protein)
chain: SEAEEILRETVERATAAAAAEDPALAPRVRAAAERAAEIAKSQKSIEAAAGVLEIFADRAAAASPAAAAVAREGARRLEELAK
B18: d4r5_design_ppi_400_dldesign_0_cycle1_af2pred (protein)
chain: AAAEAAAKEAAKAKADELLKKAKESYEEAKKNKDNKELVFKYLADIEVKAAQADFLGAKDPYAKEKAKEIEKLAKEAEKILK
B19: d4r5_design_ppi_400_dldesign_0_cycle0_af2pred (protein)
chain: AAAAAAAKAAAKAAAEKDLKRAEEAYKNAKKNKDNKEIVFKNYAEIETKAARADALAAADPYAAEAAKKIKELAEEAEKILK

biological target: VTCN1, Q7Z7D3
Sequence (Q7Z7D3 whole entry): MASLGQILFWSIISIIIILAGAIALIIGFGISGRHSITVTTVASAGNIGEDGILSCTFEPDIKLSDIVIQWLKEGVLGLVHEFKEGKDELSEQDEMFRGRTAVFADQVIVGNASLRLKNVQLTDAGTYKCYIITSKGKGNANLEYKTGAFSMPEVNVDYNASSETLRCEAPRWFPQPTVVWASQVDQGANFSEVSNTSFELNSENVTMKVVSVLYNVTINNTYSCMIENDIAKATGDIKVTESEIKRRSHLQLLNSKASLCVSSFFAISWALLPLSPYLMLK

Binding in a display sort, inactive:
B1 not found
B2 not found
B3 not found
B4 not found
B5 not found
B6 not found
B7 not found
B8 not found
B9 not found
B10 not found
B11 not found
B12 not found
B13 not found
B14 not found
B15 not found
B16 not found
B17 not found
B18 not found
B19 not found

Source: publication PMC13494018
